In PubChem BioAssay:
Activity calls are given as the source filed them.

Experiments:
Albumin (Bos taurus) = Albumin (Bos taurus) (UniProt P02769); experiment: bovine serum albumin binders on microarray, profiling panel, artefact control for SMM control protein annotation, biochemical, small-molecule microarray, Alexa647 label, 635/667 nm fluorescence (AID 1118); conditions: BSA-A647 binding, fluorescence 635 nm, higher = more signal;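 further: score merges 667 nm emission intensity and signal-to-noise per printed compound spot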
[1] = small-molecule microarray binders of probe aXIP, primary screen, biochemical, NeuroSMM set, 635/667 nm fluorescence (AID 1119); conditions: higher = more signal, called active from +8 up or from −8 down;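 further: probe is the protein aXip251-270 applied at 1 µg/mL to compound-printed slides; binding of probe to printed compounds measured as 667 nm fluorescence plus signal to noise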
[2] = small-molecule binders of probe aNOTCH3, primary screen, biochemical, small-molecule microarray, 635/667 nm fluorescence (AID 1120); conditions: higher = more signal;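 further: probe is a biotin-tagged antibody raised against NOTCH3 rather than NOTCH3 protein; score merges spot fluorescence near 667 nm with spot signal to noise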
[3] = small-molecule binders of probe aNOTCH2, primary screen, biochemical, small-molecule microarray, 635/667 nm fluorescence (AID 1121); conditions: higher = more signal;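 further: score merges feature fluorescence read at 667 nm with its signal to noise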
[4] = biological target: Carbonic anhydrase 2 (Homo sapiens) (UniProt P00918); experiment: CAII small-molecule binders, profiling panel, biochemical, small-molecule microarray, Alexa647-labelled CAII (AID 1122); conditions: CAII-A647 binding fluorescence, higher = more signal
[5] = COS7 lysate on small-molecule microarray, probe aHis, 635 nm (AID 1123); conditions: COS7 cell lysate, fluorescence, higher = more signal;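 further: z-score combines 667nm fluorescence intensity with signal-to-noise per printed compound spot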
[6] = compound binding in COS7 lysate, probe aLAP1, primary screen, cell lysate, small-molecule microarray (AID 1124); conditions: probe aLAP1, fluorescence, higher = more signal;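 further: lysate comes from COS7 cells expressing LAP1 and is applied at 0.3 µg/mL; score merges spot fluorescence near 667 nm with signal-to-noise over triplicate slides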
Sam68 (KHDRBS1) = experiment: Sam68 small-molecule binders, primary screen, biochemical, small-molecule microarray, 635 nm fluorescence (AID 1125); conditions: small-molecule microarray binding, higher = more signal;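 further: score merges 667 nm channel intensity with signal to noise over triplicate slides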
[7] = system: Chordin-like protein 2 (CHRDL2); experiment: CHRDL2 small-molecule binders, primary screen, biochemical, small-molecule microarray, 635 nm fluorescence (AID 1126); conditions: small-molecule microarray binding, fluorescence 635 nm; higher = more signal;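 further: printed compound slides probed with Chrdl2 protein at 4 µg/mL for 1 h at 4 C; score merges 667 nm emission intensity with signal to noise over three replicate slides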
[8] = biological target: Concanavalin-A (Canavalia ensiformis) (UniProt P02866); experiment: ConA small-molecule binders, primary screen, artefact control for SMM control protein annotation, biochemical, small-molecule microarray, Alexa647 label, 635 nm (AID 1127); conditions: ConA-A647 binding fluorescence, higher = more signal;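 further: z combines 667 nm emission intensity with signal-to-noise across three replicate slides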
Concanavalin-A (Canavalia ensiformis), sequence (P02866 whole entry, looked up): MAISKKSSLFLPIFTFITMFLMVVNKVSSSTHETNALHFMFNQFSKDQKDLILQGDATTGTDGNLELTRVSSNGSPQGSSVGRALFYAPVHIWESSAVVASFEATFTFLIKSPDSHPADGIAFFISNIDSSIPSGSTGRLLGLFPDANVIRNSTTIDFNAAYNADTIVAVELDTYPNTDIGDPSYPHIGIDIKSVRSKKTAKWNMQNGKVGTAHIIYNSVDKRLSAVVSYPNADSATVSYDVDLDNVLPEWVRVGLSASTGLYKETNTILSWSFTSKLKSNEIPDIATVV

Albumin (Bos taurus), sequence (P02769 whole entry, looked up): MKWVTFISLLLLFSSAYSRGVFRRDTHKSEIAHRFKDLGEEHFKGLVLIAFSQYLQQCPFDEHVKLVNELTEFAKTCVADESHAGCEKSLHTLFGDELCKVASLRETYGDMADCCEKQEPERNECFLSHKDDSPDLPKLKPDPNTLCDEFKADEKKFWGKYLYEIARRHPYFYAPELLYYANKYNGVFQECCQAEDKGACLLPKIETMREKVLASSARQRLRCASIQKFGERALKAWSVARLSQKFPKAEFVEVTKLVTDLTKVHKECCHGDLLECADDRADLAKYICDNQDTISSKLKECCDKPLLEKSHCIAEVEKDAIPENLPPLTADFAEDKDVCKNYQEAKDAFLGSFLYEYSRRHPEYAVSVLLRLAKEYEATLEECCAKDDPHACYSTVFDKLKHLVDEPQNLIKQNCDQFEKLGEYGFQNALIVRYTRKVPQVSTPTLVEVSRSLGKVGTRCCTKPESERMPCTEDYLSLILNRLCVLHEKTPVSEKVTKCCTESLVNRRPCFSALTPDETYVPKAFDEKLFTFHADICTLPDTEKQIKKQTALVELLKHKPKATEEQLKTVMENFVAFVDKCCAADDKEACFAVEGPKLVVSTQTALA

| SMILES | composite z-score (Albumin (Bos taurus)) | composite Z-score [1] | composite z-score [2] | composite z-score [3] | composite z-score [4] | composite z-score [5] | composite z-score [6] | composite z-score (Sam68 (KHDRBS1)) | composite z-score [7] | composite z-score [8] |
| --- | --- | --- | --- | --- | --- | --- | --- | --- | --- | --- |
| CC(C)N1C(=O)C[C@@](C(=O)NCc2ccccc2)(c2ccc([N+](=O)[O-])cc2)[C@H]1c1ccc(CO)cc1 | 0.467 | 0.0119 (inactive) | -0.186 | -0.0617 | 0.702 | 2.37 | 0.506 | 1.31 | -0.791 | -0.0974 |
| CC(C)NC(=O)[C@@H]1c2ccccc2C(=O)N(Cc2ccccc2)[C@H]1c1ccc(CO)cc1 | -0.113 | 0.601 (inactive) | 0.0237 | -0.0638 | 0.706 | 2.01 | 0.821 | -0.598 | -1.38 | -0.717 |
| Cc1ccc(S[C@]2(C(=O)NC3CC3)CC(=O)N(Cc3ccccc3)[C@@H]2c2ccc(CO)cc2)cc1 | 0.391 | 0.225 (inactive) | -0.284 | 0.125 | 0.27 | 2.78 | 0.677 | -0.664 | -1.49 | -0.788 |
| COc1ccc(C(O)C2C=CC3C(=O)NC(=O)C3N2Nc2ccccn2)cc1OCc1ccccc1 (stereo not given) | 0.68 | 0.0296 (inactive) | 0.089 | -0.0308 | 0.855 | 1.76 | 0.759 | -0.255 | 0.0961 | 0.212 |
| COCCOC(=O)N1C(=O)[C@@]2(c3cc(C#CCC(C(=O)OC)C(=O)OC)ccc31)[C@H](c1ccccc1OCCO)N1[C@H](c3ccccc3)[C@H](c3ccccc3)OC(=O)[C@H]1[C@@H]2C(=O)N1CCc2cc(OC)c(OC)cc2C1 | 0.534 | 0.405 (inactive) | 0.134 | -0.16 | 0.45 | 0.833 | 0.211 | 1.29 | 0.787 | 1.16 |
| O=C1C2C=CC(C(O)c3ccc(-c4ccccc4)s3)N(n3cnnc3)C2C(=O)N1Cc1ccccc1 (stereo not given) | -0.314 | -0.34 (inactive) | 0.0519 | -0.0467 | 0.465 | 0.942 | 0.253 | 0.145 | -0.42 | 0.615 |
| CC(C)(C)OC(=O)CC[C@@]1(C(=O)NCCN2CCOCC2)N=C(c2ccc(OCCCO)cc2)O[C@@H]1c1ccccc1 | 1.03 | -0.548 (inactive) | 0.209 | 0.0129 | 0.539 | 1.46 | 0.275 | 1.3 | -0.0233 | 1.17 |
| CN1C=C(C(=O)OCCS(C)(=O)=O)C(C(=O)OCCS(C)(=O)=O)=CC(CCCO)=CC1C1CC1 (stereo not given) | 0.846 | -0.561 (inactive) | -0.0613 | -0.108 | 0.826 | 0.606 | -0.0075 | -0.0704 | -0.705 | 0.183 |
| COc1cc(C(O)C2C=CC3C(=O)N(c4ccccc4)C(=O)C3N2Nc2ccc(C#N)cc2)cc(OC)c1OC (stereo not given) | 1.01 | 0.0402 (inactive) | 0.178 | 0.135 | 0.883 | 3.23 | 1.26 | 1.32 | -1.05 | 1.21 |
| O=C1C=CC(=O)[C@@H]2CC(COc3ccccc3)=C3[C@@H](CCc4ccccc4)OB(O)C[C@@H]3[C@H]12 | -0.182 | 0.155 (inactive) | -0.0647 | -0.219 | -0.0292 | 0.113 | -0.17 | 0.359 | 0.299 | 0.238 |
| CC=CC(O)C1C=CC2C(=O)N(c3ccccc3)C(=O)C2N1Nc1ccc(C(C)C)cc1 (stereo not given) | 0.98 | 0.609 (inactive) | 0.271 | 0.0751 | 0.641 | 3.26 | 0.3 | 1.3 | 0.0045 | 1.11 |
| CCOC(=O)C1=CCC(C(C)(C)C)N(S(=O)(=O)c2ccc(C)cc2)C1 (stereo not given) | 0.815 | -0.427 (inactive) | 0.34 | -0.0196 | 0.623 | 2.45 | 0.368 | 1.32 | 0.825 | 1.1 |
| O=C1[C@]2(CO)C=C(Br)[C@@H](C[C@@H]2c2ccccc2)[C@@]12CO2 | -0.102 | 0.689 (inactive) | -0.0763 | -0.16 | 0.129 | -0.307 | -0.139 | -0.566 | 0.0616 | 0.195 |
| C=CCOC(=O)[C@H]1[C@@H]2C(=O)O[C@@H](c3ccccc3)[C@@H](c3ccccc3)N2[C@@H](c2ccc(OCCOC(=O)[C@@H]3C[C@@H]4C(=O)NCC(=O)N4[C@@H]3c3ccc(O)cc3)cc2)[C@]12C(=O)Nc1ccccc12 | 0.212 | 1.07 (inactive) | 0.0006 | -0.168 | 0.475 | 2.45 | 0.537 | 1.29 | 1.32 | 1.11 |
| CCOC(=O)C[C@H]1[C@H](OC(=O)c2ccc(C(=O)c3ccccc3)cc2)[C@@H](NC(=O)C2CCCCC2)c2cc(OCCCO)ccc2N1C(=O)c1ccccc1 | 0.473 | 0.599 (inactive) | 0.369 | -0.132 | 0.159 | 1.54 | 0.297 | 1.31 | -0.047 | 0.799 |
| COC(=O)c1ccc(C(O)C2C=CC3C(=O)N(c4ccccc4)C(=O)C3N2Nc2ccc(C#N)cc2)o1 (stereo not given) | 0.887 | -0.336 (inactive) | 0.0282 | -0.0878 | 0.436 | 2.85 | 0.387 | 0.735 | 0.0997 | 0.635 |

| SMILES | composite z-score (Albumin (Bos taurus)) | composite Z-score [1] | composite z-score [2] | composite z-score [3] | composite z-score [4] | composite z-score [5] | composite z-score [6] | composite z-score (Sam68 (KHDRBS1)) | composite z-score [7] | composite z-score [8] |
| --- | --- | --- | --- | --- | --- | --- | --- | --- | --- | --- |
| COCCOC(=O)N1C(=O)[C@@]2(c3cc(C#CCNC(N)=O)ccc31)[C@H](C(=O)N1CCN(c3ncccn3)CC1)[C@H]1C(=O)O[C@H](c3ccccc3)[C@H](c3ccccc3)N1[C@@H]2c1ccccc1OCCO | 0.413 | 0.255 (inactive) | 0.209 | 0.0066 | 0.358 | 1.08 | 0.427 | 1.31 | 0.867 | 1.02 |
| Cc1cc(C)c(C(O)C2C=CC3C(=O)N(C)C(=O)C3N2Nc2ccccc2)c(C)c1 (stereo not given) | 0.72 | 2.43 (inactive) | 1.35 | 0.818 | 0.784 | 1.2 | 0.781 | 0.485 | 0.452 | 0.143 |
| CCCCCCc1nc(CCCc2cc3c(c(CCCCCC)n2)[Si](C(C)C)(C(C)C)OC3)cc2c1[Si](C(C)C)(C(C)C)OC2 | -1.17 | -0.295 (inactive) | -0.0427 | -0.0649 | -0.567 | 0.111 | 0.0313 | -0.641 | 0.21 | -0.569 |
| O=C1O[C@H](c2ccccc2)[C@H](c2ccccc2)N2[C@H]1[C@@H](C(=O)O)[C@]1(C(=O)Nc3ccc(C#CC4=CCCCC4)cc31)[C@H]2c1ccc(OCCO)cc1 | 0.638 | 0.0759 (inactive) | 0.133 | -0.0523 | 0.537 | 2.01 | 1.48 | 1.29 | 0.494 | 1.18 |
| CC(C)N1CC=CC23O[C@@H]4C=CCOC(=O)[C@@H]4[C@H]2C(=O)N(CCO)[C@@H]3C1=O (stereo not given in full) | -0.0355 | 0.604 (inactive) | -0.299 | -0.14 | 0.9 | 1.29 | -0.252 | 0.557 | -1.59 | -0.329 |
| COC(=O)c1ccc(C(O)C2C=CC3C(=O)N(C)C(=O)C3N2NC(=O)OC(C)(C)C)o1 (stereo not given) | 0.538 | 1.02 (inactive) | 0.178 | 0.135 | 0.436 | 0.489 | 0.734 | 0.94 | -0.0987 | 0.494 |
| CC(=O)NCCCC[C@@H]1NC(=O)[C@@H]2C[C@H](C(=O)NCCCCCCNC(=O)CS)[C@H](c3ccc(O)cc3)N2C1=O | -0.0424 | -0.202 (inactive) | -0.256 | -0.129 | 0.597 | 0.846 | 0.386 | 0.464 | -0.573 | 0.647 |
| COc1ccc(CCNC(=O)[C@@H]2c3ccccc3C(=O)N(Cc3ccc(OC(F)(F)F)cc3)[C@H]2c2ccc(CO)cc2)cc1 | 0.59 | -0.313 (inactive) | -0.0077 | -0.0029 | 0.497 | 1.53 | 0.983 | 1.07 | 0.0372 | 0.485 |
| Cc1ccc(S[C@]2(C(=O)NC3CC3)CC(=O)N(C3CCCCC3)[C@@H]2c2ccc(CO)cc2I)cc1 | 0.599 | -0.186 (inactive) | 0.0426 | -0.123 | 0.408 | 1.31 | 0.396 | 1.28 | 0.0261 | 0.896 |
| CCCCC=C[C@@H](NC(=O)c1ccc(C(=O)OC)cc1)c1ccccc1 | 0.924 | -0.213 (inactive) | 0.313 | -0.171 | 0.235 | 1.81 | 0.327 | 1.15 | -0.14 | 0.887 |
| C=CC[C@@]1(C(=O)N2CCOCC2)N=C(c2ccc(OCCCO)cc2)O[C@@H]1c1ccccc1N=[N+]=[N-] | 0.872 | -0.885 (inactive) | 0.364 | 0.0753 | 0.419 | 2.43 | 1 | 1.29 | -0.142 | 1.09 |
| CN(C)C(=O)[C@]1(CCC(=O)OC(C)(C)C)N=C(c2ccc(OCCCO)cc2)O[C@@H]1c1ccccc1N=[N+]=[N-] | 0.934 | 0.155 (inactive) | 0.374 | -0.0985 | 0.719 | 3.15 | 0.964 | 1.31 | -0.516 | 0.858 |
| COC(=O)[C@@]1(Cc2ccccc2)[C@H]2c3cc(C(=O)N4CCCC4)n(C)c3C[C@H]2CN1C(=O)c1ccccc1 | 1.06 | 0.363 (inactive) | 0.347 | -0.138 | 0.912 | 2.35 | 0.711 | -0.0981 | -1.18 | 1.07 |
| CCC[C@@H]1C=C(C(=O)O)[C@H](c2ccc(C)cc2)N1S(=O)(=O)c1ccc(C)cc1 | 0.972 | 0.102 (inactive) | 0.195 | 0.0029 | 0.799 | 2.71 | 0.738 | 1.33 | -0.802 | 0.757 |
| CCC(CC)C(O)C1C=CC2C(=O)N(c3ccccc3)C(=O)C2N1Nc1ccc(C#N)cc1 (stereo not given) | 1.09 | 0.35 (inactive) | 0.628 | 0.241 | 0.729 | 2.61 | -0.266 | 1.3 | 0.158 | 1.23 |
| C[C@H]1NC(=O)[C@H](Cc2ccccc2)NC(=O)[C@@]23C(=O)N[C@@H](Cc4ccccc4)C2[C@H](C)[C@@]2(C)O[C@H]2C3/C=C/C/C=C\CNC1=O (stereo not given in full) | -1.45 | 0.572 (inactive) | -0.15 | -0.118 | -0.0479 | -1.21 | 0.0584 | -1.69 | 0.417 | -1.44 |
